High-throughput results: PubChem, National Center for Advancing Translational Sciences (NCATS)
PLK1 PBD block – inhibitors of human PLK1 polo-box domain binding; Potency, µM, hits mostly inhibitors; AID 720504; Plk1 PBD binding of FITC phosphopeptide, fluorescence polarization; hit rate 2.8% among 360,000; further: series mostly up to about 57 µM; nearly all actives have a fitted effect of over 65% in size
KAT2A inh – GCN5L2 (KAT2A) acetyltransferase inhibition. Q92830. GCN5L2 HAT assay, ThioGlo1 CoA-SH fluorescence. Potency, µM (highest dose often 58.9 µM), actives largely listed as inhibitors. hit rate 0.21% among 390,000
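qHTS, 1536-well. 20nM enzyme, pH 7.5 HEPES/EDTA/Tween-20 buffer; 15 min compound preinc., RT. Start: 75uM H3(1-25), 70uM AcCoA, 50uM ThioGlo1. Read Ex340/Em540 at t=0 (autofluorescence flag) and t=20 min.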
12-LOX inh – ALOX12 (human) lipoxygenase inhibition; AID 1671190; hit rate 1.1% among 580,000; Potency, µM (highest dose often 108 µM), most hits filed as inhibitors; P18054; purified 12hLO, xylenol orange hydroperoxide absorbance
Target sequence (P18054 whole entry, looked up): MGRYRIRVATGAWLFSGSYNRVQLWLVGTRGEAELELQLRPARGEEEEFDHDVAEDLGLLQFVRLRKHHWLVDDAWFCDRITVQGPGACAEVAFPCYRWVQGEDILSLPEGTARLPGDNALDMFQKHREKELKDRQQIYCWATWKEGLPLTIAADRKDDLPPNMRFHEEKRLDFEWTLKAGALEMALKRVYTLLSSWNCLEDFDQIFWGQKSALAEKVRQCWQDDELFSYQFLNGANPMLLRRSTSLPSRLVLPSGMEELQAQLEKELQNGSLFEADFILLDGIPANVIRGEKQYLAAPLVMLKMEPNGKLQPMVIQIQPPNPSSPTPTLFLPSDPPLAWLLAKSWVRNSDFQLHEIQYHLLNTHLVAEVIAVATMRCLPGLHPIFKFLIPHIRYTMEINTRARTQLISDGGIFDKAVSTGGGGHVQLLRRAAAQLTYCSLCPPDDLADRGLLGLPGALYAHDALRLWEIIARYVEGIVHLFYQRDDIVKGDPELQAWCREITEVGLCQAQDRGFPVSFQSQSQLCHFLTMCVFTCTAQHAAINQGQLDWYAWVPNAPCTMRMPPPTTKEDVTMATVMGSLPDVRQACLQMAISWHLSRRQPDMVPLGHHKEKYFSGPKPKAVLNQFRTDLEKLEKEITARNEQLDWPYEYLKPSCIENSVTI
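Hydroperoxide product was detected by ferrous iron/xylenol orange as the 573 to 405 nm absorbance ratio. Arachidonic acid at 40 uM (final) was turned over for 30 min at room temperature by 150 nM human 12hLO, pH 7.0 Hepes buffer, after 15 min compound preincubation.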
VDR inhibitor – inhibitors of human vitamin D receptor; hit rate 0.93% among 400,000; Potency, µM, actives largely listed as inhibitors; VDR-SRC2-3 peptide fluorescence polarization, 2 h
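The screen uses fluorescence polarization to detect compounds that interfere with recruitment of the SRC2-3 coactivator peptide to VDR; plates are read after 2 h at room temperature.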
Large screens that a line does not name were inactive; ! = a repeat was not active. An excerpt weighted towards active compounds, which were near 3% of everything screened. The call rests on the fitted dose curve; in most records, active means well fitted curve in the direction sought with a large enough effect; inconclusive means small, poorly fitted or top-dose-only effect, or another doubt; inactive means no such curve, though single readings can be large; an effect the other way counts as inactive or inconclusive.

CS(=O)(=O)N(CC(=O)NCc1ccc2c(c1)OCO2)Cc1ccccc1	PLK1 PBD block 8.4µM, VDR inhibitor inconclusive
Cc1cc(C(=O)OCC(=O)Nc2sc3c(c2C#N)CCC(C)C3)c2ccccc2n1 (stereo not drawn)	PLK1 PBD block inconclusive, KAT2A inh inconclusive, 12-LOX inh 40µM
COc1cc(NCCCC(C)N)c2ncccc2c1 (stereo not drawn)	12-LOX inh inconclusive, VDR inhibitor 45µM!
O=C1OC(c2ccccc2)(c2cc(Br)c(O)c(Br)c2)c2ccccc21 (stereo not drawn)	PLK1 PBD block 24µM, 12-LOX inh inconclusive (no result: KAT2A inh)
COc1ccc(CC(=O)NC(C)c2nnc(SCc3ccc(Cl)cc3Cl)n2C)cc1 (stereo not drawn)	none (no result: PLK1 PBD block, KAT2A inh, VDR inhibitor)
O=C1NC(=O)/C(=C/c2ccco2)N1	none (no result: PLK1 PBD block)
Cc1ccc(NC(=O)CN(C)C(=O)c2cc(-c3ccco3)nc3ccccc23)cc1	PLK1 PBD block inconclusive, KAT2A inh inconclusive, 12-LOX inh 7.1µM, VDR inhibitor inconclusive
O=C(O)/C=C/c1nccs1	none (no result: PLK1 PBD block, KAT2A inh, VDR inhibitor)
c1nc(NC2CC2)c2cc(-c3ccoc3)ccc2n1	12-LOX inh inconclusive, VDR inhibitor 40µM (no result: PLK1 PBD block)
O=c1[nH]c(=O)n(-c2ccccc2F)c2c1CN(Cc1ccco1)CN2	none (no result: PLK1 PBD block, KAT2A inh, VDR inhibitor)
CCCCCC(=O)Nc1cc(S(=O)(=O)O)cc2cc(S(=O)(=O)O)cc(O)c12	PLK1 PBD block 6µM, 12-LOX inh inconclusive, VDR inhibitor inconclusive (no result: KAT2A inh)
COc1cc(NC(=O)c2ccc3c(c2)OCO3)ccc1NC(=O)C(C)C	PLK1 PBD block 30µM
COc1ccccc1NS(=O)(=O)c1cc(NC(=O)C(C)C)ccc1N1CCCCC1	PLK1 PBD block 12µM, VDR inhibitor 79µM
CCN(CC)c1ccc(/C=C2/C(=O)ON=C2C)cc1	PLK1 PBD block inconclusive, VDR inhibitor inconclusive
Cc1ccc(C)n1NC(=O)c1ccccc1Cl	12-LOX inh 45µM
c1ccc(Nc2cccc(Nc3ccccc3)n2)cc1	none
CCCN1CCC(N2CCN(c3ccc([N+](=O)[O-])cc3)CC2)CC1	12-LOX inh 0.89µM
N#Cc1ccc(CN2CCCc3cc(F)cc(F)c32)cc1	none (no result: PLK1 PBD block, KAT2A inh, VDR inhibitor)
Cc1ccccc1NC(=S)Nn1cnnc1	PLK1 PBD block 15µM, 12-LOX inh inconclusive, VDR inhibitor inconclusive
CCOC(=O)C1CCN(S(=O)(=O)c2ccc3c(c2)CCN3C(C)=O)CC1	none
c1ccc(CCc2cn(C[C@H]3CC[C@@H]([C@@H]4CC[C@H](Cn5cc(CCc6ccccc6)nn5)O4)O3)nn2)cc1	PLK1 PBD block 27µM, VDR inhibitor inconclusive
Cc1ccc(NC(=O)CN2C(=O)S/C(=C/c3ccc(-c4cc(C(=O)O)ccc4C)o3)C2=O)cc1C	PLK1 PBD block inconclusive, 12-LOX inh inconclusive
C/C(N)=C(/C#N)C(=O)COC(=O)c1ccccc1Oc1ccccc1	PLK1 PBD block 27µM, VDR inhibitor inconclusive
COc1cccc(C(=O)NC(=S)Nn2cnnc2)c1OC	PLK1 PBD block 24µM, 12-LOX inh inconclusive
Cc1ccc(S(=O)(=O)N2CCCN(S(=O)(=O)c3ccc(C(F)(F)F)cc3)CC2)cc1	none
CCCN=C1N/C(=C\c2ccco2)C(=O)N1c1ccccc1	12-LOX inh inconclusive
CC(C)(C)S(=O)N1Cc2cc(C(=O)N3CCOCC3)nc(-c3cccc(Br)c3)c2[C@H]1CCO (stereo partly drawn)	PLK1 PBD block inconclusive, 12-LOX inh 5µM (no result: KAT2A inh, VDR inhibitor)
Cc1cccc(C)c1OCc1nnc(NC(=O)CSc2ccc(Cl)cc2)s1	none
CC(C)CNC(=O)CN(c1ccc(Cl)c(C(F)(F)F)c1)S(C)(=O)=O	none (no result: PLK1 PBD block, KAT2A inh, VDR inhibitor)
CN(C)CC1(O)CCCN(Cc2cccc3ncccc23)C1 (stereo not drawn)	none (no result: PLK1 PBD block, KAT2A inh, VDR inhibitor)
CO[C@@H]1CO[C@H]2[C@@H]1OC[C@@H]2NC(=S)Nc1ccc(Cl)cc1	12-LOX inh 79µM (no result: PLK1 PBD block, KAT2A inh, VDR inhibitor)
CC(C)c1ccccc1OCC(=O)NC1CCc2ccccc21 (stereo not drawn)	none (no result: PLK1 PBD block, KAT2A inh, VDR inhibitor)
COc1ccc(CCNc2nc(-c3cc(OC)c(OC)c(OC)c3)cs2)cc1OC	12-LOX inh 7.9µM (no result: PLK1 PBD block, KAT2A inh, VDR inhibitor)
C=C1C(=O)OC2C[C@@]3(C)CCCC(C)C3=CC12 (stereo partly drawn)	VDR inhibitor 40µM (no result: PLK1 PBD block, 12-LOX inh)
CCOc1ccccc1NC(=S)Nc1ncccc1C	12-LOX inh 11µM
COC(=O)c1c(-c2ccc(S(C)(=O)=O)cc2)sc2ccc(OC)cc12	PLK1 PBD block 21µM
CCOC(=O)c1cnc(-c2ccccc2)nc1N1CCOCC1	none
COc1ccccc1NS(=O)(=O)c1cc(NC(=O)c2cccs2)ccc1N1CCCCC1	none
CC(=O)c1ccc(OC(=O)CCc2nc3ccccc3s2)cc1	PLK1 PBD block inconclusive, VDR inhibitor 40µM
O=C(COc1ccc2c(c1)OCO2)Nc1nnc(Cc2ccccc2)s1	PLK1 PBD block 24µM, VDR inhibitor inconclusive
O=C(Nc1ccc(-n2cccn2)c(F)c1)C1CCCN(C(=O)c2cccs2)C1 (stereo not drawn)	none (no result: PLK1 PBD block, KAT2A inh, VDR inhibitor)
CCOc1ccccc1NC(=S)Nc1ccccc1F	12-LOX inh inconclusive
CCN(CC)c1ccc(/C=C/C(=O)c2cccnc2)cc1	none
COc1ccccc1CN1CC[C@H]2COC(=O)N2c2cc(F)ccc2C1	none (no result: PLK1 PBD block, KAT2A inh, VDR inhibitor)
CCCN1CCC(N2CCN(c3cccc(C(F)(F)F)c3)CC2)CC1	none
O=c1[nH]sc2ccccc12	PLK1 PBD block 5.3µM, KAT2A inh 8.9µM, 12-LOX inh inconclusive, VDR inhibitor inconclusive
O=C(Cn1ccc2ccc(Cl)cc21)N1CCCCCC1	none (no result: PLK1 PBD block, KAT2A inh, VDR inhibitor)
